Screening results: PubChem, National Center for Advancing Translational Sciences (NCATS)
The list is not random: actives were taken first. Their share in the collection is about 2.2%.
Vaccinia Venus: vaccinia inhibition (Venus reporter). Vaccinia virus Venus reporter expression, fluorescence. Potency, µM (series often up to 36.5 µM), for the others: top-dose activity change, negative = inhibition, usual class: inhibitors. 0.46% of 330,000 active. AID 720580; calls by dose curve; tested in A549 cells; note: nearly all actives have a fitted effect of over 30% in size
Vaccinia mCherry: inhibitors of vaccinia virus infection (mCherry reporter signal) | Potency, µM (doses to about 36.5 µM), without a hit: top-dose activity change, negative = inhibition, hits mostly inhibitors | Vaccinia virus mCherry reporter infection, fluorescence | 0.63% of 310,000 active; calls by dose curve; tested in A549 cells; note: nearly all actives have a fitted effect of over 35% in size
FMDV inh: blocks foot and mouth disease virus; FMDV antiviral cell-based qHTS; Potency, µM (series often up to 57.9 µM), for the others: top-dose activity change, negative = inhibition, usual class: inhibitors; 1.2% of 410,000 active; AID 1159524; calls by dose curve; tested in HEK293T cells; note: read-out not given here; nearly all actives have a fitted effect of over 45% in size
Giardia FBPA inh: inhibitors of Giardia lamblia fructose-1,6-bisphosphate aldolase. A8B2U2. purified Giardia FBPA. Potency, µM (series often up to 59.6 µM), for inactives: top-dose activity, negative = inhibition, hits mostly inhibitors. 0.71% of 290,000 active. AID 2451; active = well fitted inhibition curve with a large enough effect; inconclusive = small, poorly fitted or top-dose-only effect, or effect the other way; note: nearly all actives have a fitted effect of over 55% in size
Target sequence (A8B2U2 whole entry, looked up): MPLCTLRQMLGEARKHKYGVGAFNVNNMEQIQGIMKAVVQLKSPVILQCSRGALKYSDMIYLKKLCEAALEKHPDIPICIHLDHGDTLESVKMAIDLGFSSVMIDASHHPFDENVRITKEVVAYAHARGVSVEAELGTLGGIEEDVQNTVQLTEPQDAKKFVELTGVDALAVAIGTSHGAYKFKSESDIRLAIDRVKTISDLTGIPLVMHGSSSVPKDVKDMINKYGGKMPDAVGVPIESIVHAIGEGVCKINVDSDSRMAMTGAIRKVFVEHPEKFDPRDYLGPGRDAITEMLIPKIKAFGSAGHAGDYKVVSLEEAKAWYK
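Giardia FBPA (40 nM reagent) was preincubated 10 min at RT with compound (up to 57.5 uM final), then substrate plus GAPDH/TPI/NAD/arsenate coupling system with diaphorase/resazurin was added; resorufin fluorescence (525/598 nm) was read after 20 min.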
Numbers without * were called inactive; i = inactive; ? = inconclusive; / = no result given; [ ] = remark or other dose. % is set by controls: 0 for no effect and ±100 for the full control effect; potency is the fitted concentration of half-maximal effect.

SMILES | Vaccinia Venus | Vaccinia mCherry | FMDV inh | Giardia FBPA inh
CC(=O)OCC1OC(C#Cc2ccccc2)C=CC1OC(C)=O (stereo not drawn) | / | / | / | -3%[12.9 µM]
CC(=O)c1cccc(NC(=O)C2Cc3c(-c4ccc(Cl)cc4)ccnc3O2)c1 (stereo not drawn) | -22% | ? | 35µM* | /
O=C(/C=C/c1ccccc1Cl)NNC(=O)c1ccncc1 | / | / | -12% | /
Nc1c(Cl)ncnc1N/N=C/c1ccc2ccccc2n1 | ? | 2.8µM* | -13% | -2%
COc1cccc(-c2cc3nc(-c4ccccc4)cc(N4CCN(C(=O)c5ccoc5)CC4)n3n2)c1 | ? | ? | 32µM* | /
Cc1ccc([N+](=O)[O-])cc1NC(=O)Nc1cccc(F)c1 | ? | -27% | 28µM* | -2%
C=C[C@@H](C1=CC(=O)C(OC)=C(OC)C1=O)c1ccccc1 | / | / | ? | 22µM*
COc1ccc(C2/C=C\CN(S(=O)(=O)c3ccc(C)cc3)C(Cc3ccccc3)C(=O)N2Cc2ccc(F)cc2)cc1 (stereo not drawn) | / | / | / | -3%
COC(=O)/C=C1/SC(=NC(=O)c2ccc(OC)cc2)NC1=O | / | / | -10% | /
O=C(NCC1CCN(Cc2ccc(Cl)cc2)CC1)C1CCCN(c2ncnc3c2nc2n3CCCCC2)C1 (stereo not drawn) | / | / | 10µM* | /
CCSc1ncc(Cl)c(C(=O)Nc2ccccc2OC)n1 | / | / | -13% | -1%
CCOc1ccc(CCNC(=O)c2ccc3nc(N4CCOCC4)sc3c2)cc1OCC | -1% | -26% | 14µM* | 6%
CC(=O)N1CCCc2ccc(NC(=O)c3ccc(OC(C)C)cc3)cc21 | -2% | -10% | 11µM* | /
COc1ccc(-c2cc(C(F)(F)F)nc(S(=O)(=O)CCCC(=O)Nc3cccc(O)c3)n2)cc1OC | -16% | ? | 20µM* | 0%
COc1ccc(OC)c(-n2c(=O)c3ccccc3c3ccccc3c2=O)c1 | -19% | -10% | 25µM* | -7%
CC1(C)CC(C(CCN(Cc2ccccc2)C(=O)c2ccco2)c2ccc(F)cc2)CCO1 (stereo not drawn) | ? | ? | 14µM* | 1%
Cc1cn2c(=O)cc(COC(=O)c3ccc(NC(=O)C(C)Oc4ccccc4)cc3)nc2s1 (stereo not drawn) | -3% | -14% | -7% | /
CSCC[C@H](N)C(=O)N[C@@H](CCC(=O)O)C(=O)N[C@H](C(=O)NCC(=O)N[C@@H](Cc1c[nH]c2ccccc12)C(=O)N[C@@H](Cc1ccc(O)cc1)C(=O)N[C@@H](CCCNC(=N)N)C(=O)N[C@@H](CO)C(=O)N1CCC[C@H]1C(=O)N[C@@H](Cc1ccccc1)C(=O)N[C@@H](CO)C(=O)N[C@@H](CCCNC(=N)N)C(=O)N[C@H](C(=O)N[C@H](C(=O)N[C@@H](Cc1cnc[nH]1)C(=O)N[C@@H](CC(C)C)C(=O)N[C@@H](Cc1ccc(O)cc1)C(=O)N[C@@H](CCCNC(=N)N)C(=O)N[C@@H](CC(N)=O)C(=O)NCC(=O)N[C@@H](CCCCN)C(=O)O)C(C)C)C(C)C)C(C)C | / | / | / | 8%
CCCCCc1c(-c2cccc(F)c2)ncn1CCc1ccccc1OC | -20% | -24% | 22µM* | /
CC(C)Cn1c([N+](=O)[O-])nc2c1c(=O)[nH]c(=O)n2C | ? | ? | 28µM* | ?
COc1ccc(NC(=O)CCl)cn1 | / | / | / | 2.8µM*
COc1ccc(C(=O)Nn2c(SCC(=O)NC3CCCCC3)nc3ccccc3c2=O)cc1 | / | / | 13µM* | 22%
O=C(O)C1(C(=O)O)CCC1.[NH2-].[NH2-].[Pt+2] | / | / | / | 14µM*
Cc1ccc(-n2ncc(C(=O)NCCN3CCC(Cc4ccccc4)CC3)c2C2CCN(C(=O)OC(C)(C)C)CC2)cc1 | 11µM* | ? | -15% | /
Cc1ccc(/C=C/C(=O)c2ccc(O)cc2)cc1 | -26% | 11µM* | 12% | -6%
SMILES | Vaccinia Venus | Vaccinia mCherry | FMDV inh | Giardia FBPA inh
C(=Nc1cnc2ccccc2c1)c1ccnc2ccccc12 | 5% | -10% | / | /
Cc1ncc2c(c1CNS(=O)(=O)N(C)C)CCN(C(=O)/C=C/c1ccccc1)C2 | 14% | -1% | 8% | /
COC(=O)C1=C(C(=O)OC)[C@@H]2Nc3ccccc3[C@@]23C[C@@H](C(=O)OC)N(S(=O)(=O)c2ccc(OC)cc2)C3=N1 | / | / | / | 3%[12.9 µM]
Cc1nccn1CC(O)COc1ccc(Cl)cc1Cl (stereo not drawn) | -4% | i | 0.45µM* | -10%
Cc1ccc(-n2c(C)cc(C3=NNC(=NC4CC4)SC3)c2C)cc1C | / | / | 18µM* | -1%
Cc1ccc(S(=O)(=O)N2CCCN(c3nc(-c4cccs4)nc4ccccc34)CC2)cc1 | -16% | -3% | / | /
NC(=O)C1CCCN(Cc2ccc3c(c2)CN(Cc2cn[nH]c2-c2ccc(F)cc2)CCO3)C1 (stereo not drawn) | -17% | -19% | -7% | /
CC1(C)CC(=O)/C(=C\c2cccc([N+](=O)[O-])c2)C(C)(C)N1 | -19% | ? | ? | 5%
Cc1ccc2cc(CNC(C)c3cccc4ccccc34)c(N3CCC(O)CC3)nc2c1 (stereo not drawn) | 11% | 0% | 0% | /
COc1cc2c(NC3CCN(C)CC3)nc(N3CCCCC3)nc2cc1OCCOCCN(C)C | 13µM* | 10µM* | / | /
CCCC(=O)N1CCN(c2ccc(NC(=O)c3cc4ccccc4o3)cc2Cl)CC1 | 10µM* | / | 4.5µM* | 10µM*
COC(=O)c1ccc2c(c1)C(=O)/C(=C/c1ccc(O)cc1)O2 | 20% | i | 3% | 18%
CC1CN(Cc2c(O)ccc3c2oc(=O)c2ccccc23)CC(C)O1 (stereo not drawn) | / | / | -23% | 16µM*
C[N+](C)(C)c1ccc(/C=C/c2ccnc3ccccc23)cc1 | 97% | 233% | / | /
NS(=O)(=O)c1ccc(NC(=O)NC2CCCCC2)cc1 | -4% | i | 18% | 1%
Cc1cc(/C=C2\Sc3ccccc3N2C)cc(C)[n+]1CC1CCCO1 (stereo not drawn) | ? | 8.9µM* | ? | -10%
c1ncc2snnc2n1 | -15% | -22% | / | /
CN=c1scc(-c2ccco2)n1/N=C/c1ccc(O)c(O)c1 | -26% | -25% | 14µM* | ?
Oc1ccccc1CNc1ccc(Br)cn1 | 14µM* | / | 0% | -3%
CCC1CN(CCNC(=O)c2ccccc2-n2cccn2)Cc2cc(OC)ccc2O1 (stereo not drawn) | -2% | -15% | -13% | /
CCOC(=O)c1cc(C)n(CCc2ccccc2)c1C | ? | i | 0% | 1%
COc1cc(C2CC(=O)N(Cc3cccc(F)c3)c3ccccc3S2)cc(OC)c1OC (stereo not drawn) | -26% | -30% | 25µM* | /
COc1cc(O)cc(O)c1C(=O)/C=C/c1ccccc1 | -20% | ? | -22% | 2%
Cc1c(O)c(O)cc2c1CC=C1[C@]3(C)CC[C@]4(C)CC[C@@](C)(C(=O)O)CC4[C@]3(C)CC[C@]12C (stereo partly drawn) | -15% | -19% | 25µM* | -11%
COc1ccc(N2CCN(C(=O)CCC(=O)N3CCOc4ccc(Cl)cc43)CC2)cc1 | ? | 14µM* | -29% | 3%
SMILES | Vaccinia Venus | Vaccinia mCherry | FMDV inh | Giardia FBPA inh
COc1ccc(C(=O)Nc2nc3ccccc3[nH]2)cc1OC | / | / | 21% | -14%
O=C1C(Cl)=C(Nc2ccc3cn[nH]c3c2)C(=O)c2ccccc21 | 8.9µM* | ? | 20µM* | ?
O=C1NC(=O)N(Cc2ccccc2)C(=O)/C1=C\c1ccco1 | 33% | 21% | ? | 1%
Oc1ccc(-c2cccnc2)cc1CNC1CN2CCC1CC2 (stereo not drawn) | -16% | -19% | -10% | /
C/C=C/C(=O)OCC(=O)Nc1ccc(OC)c(OC)c1 | ? | ? | 21% | -2%
OC(CBr)C[n+]1cc(Br)cc2ccccc21 (stereo not drawn) | -15% | -25% | / | /
Cc1cc(N2CCN(C(=O)Nc3ccc(F)cc3F)CC2)c2ccccc2n1 | -11% | -19% | -23% | 4%
Cc1nnc(N/N=C\c2ccc(-c3ccccc3[N+](=O)[O-])o2)n1N | 22µM* | ? | 19% | 1.8µM*
